Over roughly 33,000 sequences, “normalized occupancy” has its median near 0.075; the highest 2% begin near 0.095. This is one part of a sample in which the highest values are shown more often than they occur.

Experimental findings from PMC4242493, “Sequence specificity incompletely defines the genome-wide occupancy of Myc” are described below.

MaxL homodimer, sequence (P61244 whole entry): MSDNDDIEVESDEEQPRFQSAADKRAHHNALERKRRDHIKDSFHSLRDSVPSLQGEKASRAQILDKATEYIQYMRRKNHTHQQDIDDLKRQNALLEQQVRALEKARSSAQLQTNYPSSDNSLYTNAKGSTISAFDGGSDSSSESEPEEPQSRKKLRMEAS

The experiment addresses MaxL homodimer (Homo sapiens, UniProt P61244 1-160). In words: universal protein-binding microarray (PBM); PBS-based mixture, 10 nM His-tagged protein dimer, 2% milk, 200 ng/uL BSA, 50 ng/uL salmon testes DNA, 0.02% TX-100; detection with Alexa 488 anti-His antibody;; high values mean tight binding. Conditions: protein: recombinant; tags: C-terminal His-tag (pET21a); chain copies: 2; dsDNA, one strand shown. In outline: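 Agilent 4 x 44 K arrays carrying the 'all 10-mer' universal design were incubated with His-tagged protein dimer at 10 nM. Protein that bound was tagged using fluorophore-conjugated anti-His antibody at 10 ng/μL, and a GenePix 4400A scanned the arrays to give an intensity for every 8-mer. Each binding occupancy value expresses an intensity relative to the top-ranked intensity.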
On to AGGAACAG, for which the binding signal is 0.0793 normalized occupancy.
The same measure for AGCGTTAC: 0.0823 normalized occupancy; for CACACACG: 0.0916 normalized occupancy.
Consider ACTGACGA, for which the binding signal stood at 0.0719 normalized occupancy.
Turning to AATCACGC, the binding signal worked out at 0.0974 normalized occupancy.
The same measure for CAAGTCGC: 0.0719 normalized occupancy.
To GGTGTTCA belongs 0.0754 normalized occupancy; to AAACAGTA, 0.0764 normalized occupancy.
The same measure for CCTTCCCA: 0.0748 normalized occupancy; for GACATTAC: 0.0843 normalized occupancy; for AGTGATGG: 0.0766 normalized occupancy.
Consider CGCAACTA, for which the binding signal is 0.0738 normalized occupancy.
The same measure for AGTGTTAC: 0.0737 normalized occupancy.
To TCACGCGA belongs 0.11 normalized occupancy.
GTTCTCTA: the binding signal came out at 0.0731 normalized occupancy.
The same measure for TGCCCAAA: 0.0731 normalized occupancy.
TAGCATGA: the binding signal stood at 0.0921 normalized occupancy.
To CGTACTGA belongs 0.0729 normalized occupancy.
To ACGCGTAA belongs 0.0882 normalized occupancy; to CAGGCGGG, 0.0747 normalized occupancy; to ACATGCTA, 0.106 normalized occupancy.
The same measure for CATTCAGC: 0.0725 normalized occupancy; for AATGGCTC: 0.0777 normalized occupancy; for CACGTGAC: 0.464 normalized occupancy.
On to AGGTGATC, for which the binding signal was 0.0832 normalized occupancy.
The same measure for AACGACTG: 0.0722 normalized occupancy; for AGAACGCA: 0.0762 normalized occupancy; for GCAAGGTA: 0.0757 normalized occupancy.
The same measure for AATGCACC: 0.0777 normalized occupancy; for AGATGTGA: 0.085 normalized occupancy.
Take CACGTGGG: the binding signal is 0.707 normalized occupancy.
The same measure for AGAACGAC: 0.0774 normalized occupancy; for GCGTTCAC: 0.0758 normalized occupancy; for ATCACGTC: 0.0875 normalized occupancy.
As for GACGCGTC, the binding signal came to 0.0757 normalized occupancy.
The same measure for CATGCGTA: 0.122 normalized occupancy.
To GCATGCGC belongs 0.121 normalized occupancy; to GTGGGGCA, 0.0781 normalized occupancy; to GATGTGAC, 0.0817 normalized occupancy.
The same measure for AAACGCGT: 0.08 normalized occupancy.
Turning to CCATGCGG, the binding signal turned out to be 0.145 normalized occupancy.
To GCGCACTA belongs 0.0726 normalized occupancy.
In the case of CCAGGGGA, the binding signal was determined as 0.0742 normalized occupancy.
As to GCGTGCCC, the binding signal was 0.0965 normalized occupancy.
The same measure for AACATGCC: 0.089 normalized occupancy; for ACGTGCAT: 0.104 normalized occupancy.
To CAGCATAG belongs 0.0739 normalized occupancy; to GCATTAGC, 0.0727 normalized occupancy; to CTGCACAA, 0.0745 normalized occupancy.
The same measure for AACGCTGG: 0.0764 normalized occupancy; for ACGCTGTG: 0.0735 normalized occupancy; for GTGGAAAA: 0.0879 normalized occupancy.
For the sequence CATGGCTA, the binding signal stood at 0.0864 normalized occupancy.
To AAGTGTTC belongs 0.0784 normalized occupancy; to ACAATGTC, 0.079 normalized occupancy.
Consider CGTAGCAG, for which the binding signal was determined as 0.0734 normalized occupancy.
The same measure for AGGTGGTG: 0.0873 normalized occupancy; for ATCACGCG: 0.132 normalized occupancy; for CGCTCTAA: 0.0739 normalized occupancy.
The same measure for CCACGTCG: 0.086 normalized occupancy.
The same measure for ATGTGTGG: 0.0891 normalized occupancy.
In the case of CCACATTA, the binding signal was determined as 0.093 normalized occupancy.
In the case of CCTCATGA, the binding signal was 0.0951 normalized occupancy.
For ACACGAGC, the binding signal came to 0.0815 normalized occupancy.
To ATGCCAAC belongs 0.0785 normalized occupancy.
The same measure for ACCCCGTG: 0.108 normalized occupancy; for AGGTGGCA: 0.082 normalized occupancy.
To AATTAAAT belongs 0.0748 normalized occupancy; to GGCATGAC, 0.0858 normalized occupancy.
With CGGCATGC, the binding signal was 0.109 normalized occupancy.
AATGGGAA: the binding signal worked out at 0.0775 normalized occupancy.
The same measure for AGGTTTTA: 0.0742 normalized occupancy; for ATCTATTG: 0.078 normalized occupancy.
To ATCGTGCA belongs 0.0816 normalized occupancy.
AACAGCAT: the binding signal was determined as 0.087 normalized occupancy.
As to AAGCGTTA, the binding signal was found to be 0.0738 normalized occupancy.
To CTTAGGCA belongs 0.0777 normalized occupancy.
To CGACATTC belongs 0.0758 normalized occupancy.
The same measure for TGTAACAA: 0.0771 normalized occupancy; for GAACTAAC: 0.0734 normalized occupancy; for CAGTAAAC: 0.0746 normalized occupancy.
Regarding AGATGCAC, the binding signal amounted to 0.0867 normalized occupancy.
The same measure for AATGTATC: 0.0876 normalized occupancy; for GACATGAA: 0.0775 normalized occupancy.
With ACGTGATA, the binding signal came to 0.11 normalized occupancy.
To ATCACGTG belongs 0.363 normalized occupancy.
To CGTACGGC belongs 0.0778 normalized occupancy.
To AGTCGCAA belongs 0.0744 normalized occupancy; to ACACGCGC, 0.112 normalized occupancy; to GGGCTGTA, 0.0762 normalized occupancy.
Turning to CAACATGC, the binding signal stood at 0.094 normalized occupancy.
Consider CAAACAGG, for which the binding signal was determined as 0.0747 normalized occupancy.
The same measure for GTCCACAA: 0.0768 normalized occupancy; for CCCGTGAA: 0.0812 normalized occupancy; for GCGTGGTA: 0.111 normalized occupancy.
To AAGCATAT belongs 0.0839 normalized occupancy.
AGCATTCA: the binding signal is 0.0761 normalized occupancy.
For the sequence ATCCCACG, the binding signal worked out at 0.093 normalized occupancy.
To GCATATCC belongs 0.0834 normalized occupancy; to GCCTGCCA, 0.072 normalized occupancy; to GAGACATA, 0.0802 normalized occupancy.
To GAGGAGAA belongs 0.0783 normalized occupancy.
The same measure for GGGTTCTA: 0.0754 normalized occupancy.
Regarding AATGGTCA, the binding signal stood at 0.0816 normalized occupancy.
The same measure for GTATGCAC: 0.0856 normalized occupancy; for AGTGTATC: 0.0882 normalized occupancy; for CAATGCGA: 0.0774 normalized occupancy.
To GATCACCC belongs 0.0786 normalized occupancy.
For the sequence CATGGCTC, the binding signal came out at 0.09 normalized occupancy.
To AGGGGTCG belongs 0.0779 normalized occupancy; to CACGAGGA, 0.137 normalized occupancy.
To CTTCTTTA belongs 0.075 normalized occupancy; to ACACATAC, 0.0823 normalized occupancy.
The same measure for CTCGTGGA: 0.103 normalized occupancy; for AAATGCGC: 0.0749 normalized occupancy; for CTTGTCAC: 0.0759 normalized occupancy.
Regarding CATCATGC, the binding signal was found to be 0.0995 normalized occupancy.
To AGTGCTCA belongs 0.0761 normalized occupancy.
ACTTGGGG: the binding signal worked out at 0.0791 normalized occupancy.
To AACACGGA belongs 0.0756 normalized occupancy.
To CATGTACA belongs 0.0958 normalized occupancy; to ACACTCTG, 0.0741 normalized occupancy.
The same measure for GCATGGAC: 0.0979 normalized occupancy; for GAGTGGAC: 0.0761 normalized occupancy; for AGGCGTGA: 0.0829 normalized occupancy.
As to AACGCGAC, the binding signal was 0.0746 normalized occupancy.
In the case of GCGTGTTA, the binding signal came out at 0.101 normalized occupancy.
To AGATGGAA belongs 0.0827 normalized occupancy; to GATATTCC, 0.0765 normalized occupancy.
The same measure for GATGGCCA: 0.0755 normalized occupancy.
With CATGCCAG, the binding signal was 0.0874 normalized occupancy.
The same measure for GTACTACA: 0.0864 normalized occupancy.
The same measure for CAGGCCTG: 0.0765 normalized occupancy; for ACACAGTC: 0.0783 normalized occupancy; for ACATTTTC: 0.0796 normalized occupancy.
The same measure for GGACAACA: 0.0742 normalized occupancy; for AATCGTAC: 0.0751 normalized occupancy.
With AAGAGCAG, the binding signal amounted to 0.0746 normalized occupancy.
To ATTATTTG belongs 0.0793 normalized occupancy; to AATTACAG, 0.0778 normalized occupancy; to CTTTCCAA, 0.0733 normalized occupancy.
The same measure for ACCGCGCG: 0.0856 normalized occupancy; for ATGAGAAA: 0.0743 normalized occupancy; for AGCATGGA: 0.1 normalized occupancy.
The same measure for AATGTGCG: 0.0957 normalized occupancy; for AGAGCATG: 0.0989 normalized occupancy.
For ATGCATGA, the binding signal turned out to be 0.0997 normalized occupancy.
The same measure for CTATGCCA: 0.0777 normalized occupancy; for CATATGTC: 0.0943 normalized occupancy; for ACCGTAAC: 0.0752 normalized occupancy.
The same measure for GAACATTA: 0.0812 normalized occupancy; for CCGCATCC: 0.0787 normalized occupancy.
The same measure for AAATGCTA: 0.0773 normalized occupancy; for CTAGCTAC: 0.0765 normalized occupancy.
For the sequence CACATGAA, the binding signal came to 0.104 normalized occupancy.
To CCATGTAC belongs 0.086 normalized occupancy.
Take TATGCGGA: the binding signal was found to be 0.0786 normalized occupancy.
The same measure for CTGTGGCA: 0.0739 normalized occupancy; for TCTCGAAA: 0.0729 normalized occupancy.
To CATACACA belongs 0.0892 normalized occupancy; to CTGCATTC, 0.0735 normalized occupancy.
The same measure for ATTGATTG: 0.0769 normalized occupancy; for CCGACGAC: 0.0752 normalized occupancy; for AACACGGT: 0.0777 normalized occupancy.
As to AGCGCGTC, the binding signal turned out to be 0.0772 normalized occupancy.
Consider AAGCGTTG, for which the binding signal was found to be 0.076 normalized occupancy.
To AACGTGTA belongs 0.11 normalized occupancy; to CACCTGAG, 0.0741 normalized occupancy.
The same measure for CTATGCTA: 0.0768 normalized occupancy; for ACACGTCC: 0.08 normalized occupancy; for ACGGCACC: 0.0742 normalized occupancy.
To AACACTAC belongs 0.0726 normalized occupancy.
